Assay results reported in PubChem BioAssay (NCATS).
Inconclusive results are not listed. Activity calls are given as the source filed them. The call rests on the fitted dose curve; in most records, active means well fitted curve in the direction sought with a large enough effect; inconclusive means small, poorly fitted or top-dose-only effect, or another doubt; inactive means no such curve, though single readings can be large; an effect the other way counts as inactive or inconclusive.

Columns and labels:
[1] = molecular target: Rap guanine nucleotide exchange factor 3 (Homo sapiens) (UniProt O95398); assay: Confirmatory qHTS for antagonist of cAMP-regulated guanine nucleotide exchange factor 3 (EPAC1) (AID 1645880); further: nearly all actives have a fitted effect of over 55% in size; further: potency means the concentration at half of the fitted maximal effect
Chain of Rap guanine nucleotide exchange factor 3 (Homo sapiens) (O95398 whole entry, looked up): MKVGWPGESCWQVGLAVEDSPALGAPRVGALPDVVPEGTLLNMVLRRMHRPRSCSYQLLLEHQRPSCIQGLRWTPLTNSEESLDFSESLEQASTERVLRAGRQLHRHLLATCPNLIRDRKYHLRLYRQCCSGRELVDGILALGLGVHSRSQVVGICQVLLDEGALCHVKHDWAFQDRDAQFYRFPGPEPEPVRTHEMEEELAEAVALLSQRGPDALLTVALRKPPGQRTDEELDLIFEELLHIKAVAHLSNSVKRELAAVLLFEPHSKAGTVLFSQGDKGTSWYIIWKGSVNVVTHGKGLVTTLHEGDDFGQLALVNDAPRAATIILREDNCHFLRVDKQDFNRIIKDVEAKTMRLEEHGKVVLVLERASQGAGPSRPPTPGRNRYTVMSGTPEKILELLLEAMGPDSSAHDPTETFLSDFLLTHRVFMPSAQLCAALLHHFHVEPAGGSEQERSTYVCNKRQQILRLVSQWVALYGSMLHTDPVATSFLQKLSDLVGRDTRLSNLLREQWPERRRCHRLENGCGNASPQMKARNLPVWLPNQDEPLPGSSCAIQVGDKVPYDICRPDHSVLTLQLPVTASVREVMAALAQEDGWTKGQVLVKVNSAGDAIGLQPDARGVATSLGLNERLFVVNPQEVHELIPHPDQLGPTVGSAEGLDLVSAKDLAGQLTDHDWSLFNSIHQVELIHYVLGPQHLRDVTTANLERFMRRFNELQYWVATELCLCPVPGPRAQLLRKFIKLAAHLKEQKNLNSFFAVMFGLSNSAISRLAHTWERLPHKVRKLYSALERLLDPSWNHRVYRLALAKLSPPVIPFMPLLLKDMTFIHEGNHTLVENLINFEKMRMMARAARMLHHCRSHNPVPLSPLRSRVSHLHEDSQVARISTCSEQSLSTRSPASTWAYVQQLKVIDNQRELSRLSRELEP
How it was run: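 Released BODIPY-GDP fluoresces less than Rap1-bound BODIPY-GDP; the signal is followed at 480/540 nm at 5-min intervals over 30 min, after 5 min at room temperature. Reactions contain 100 nM EPAC1, 250 nM RAP1B-BODIPY-GDP and 50 uM GDP; results are normalized to ATA and DMSO.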

[2] = molecular target: Rap guanine nucleotide exchange factor 3 (Homo sapiens) (UniProt O95398); assay: Confirmatory qHTS for agonist of cAMP-regulated guanine nucleotide exchange factor 3 (EPAC1) (AID 1645881); further: nearly all actives have a fitted effect of over 75% in size; further: potency means the concentration at half of the fitted maximal effect;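 on activation: EPAC1 catalysed release of BODIPY-GDP from Rap1B seen as fluorescence loss; 100% = effect of cAMP agonist control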
[3] = molecular target: Rap guanine nucleotide exchange factor 4 (Homo sapiens) (UniProt Q8WZA2); assay: Confirmatory qHTS for agonist of cAMP-regulated guanine nucleotide exchange factor 4 (EPAC2) (AID 1645884);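 further: nucleotide exchange releases bodipy-GDP from Rap1 and this lowers its fluorescence; nearly all actives have a fitted effect of over 65% in size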; further: potency means the concentration at half of the fitted maximal effect; on activation: on the % scale 0 is the no-effect control and ±100 the full control effect
Chain of Rap guanine nucleotide exchange factor 4 (Homo sapiens) (Q8WZA2 whole entry, looked up): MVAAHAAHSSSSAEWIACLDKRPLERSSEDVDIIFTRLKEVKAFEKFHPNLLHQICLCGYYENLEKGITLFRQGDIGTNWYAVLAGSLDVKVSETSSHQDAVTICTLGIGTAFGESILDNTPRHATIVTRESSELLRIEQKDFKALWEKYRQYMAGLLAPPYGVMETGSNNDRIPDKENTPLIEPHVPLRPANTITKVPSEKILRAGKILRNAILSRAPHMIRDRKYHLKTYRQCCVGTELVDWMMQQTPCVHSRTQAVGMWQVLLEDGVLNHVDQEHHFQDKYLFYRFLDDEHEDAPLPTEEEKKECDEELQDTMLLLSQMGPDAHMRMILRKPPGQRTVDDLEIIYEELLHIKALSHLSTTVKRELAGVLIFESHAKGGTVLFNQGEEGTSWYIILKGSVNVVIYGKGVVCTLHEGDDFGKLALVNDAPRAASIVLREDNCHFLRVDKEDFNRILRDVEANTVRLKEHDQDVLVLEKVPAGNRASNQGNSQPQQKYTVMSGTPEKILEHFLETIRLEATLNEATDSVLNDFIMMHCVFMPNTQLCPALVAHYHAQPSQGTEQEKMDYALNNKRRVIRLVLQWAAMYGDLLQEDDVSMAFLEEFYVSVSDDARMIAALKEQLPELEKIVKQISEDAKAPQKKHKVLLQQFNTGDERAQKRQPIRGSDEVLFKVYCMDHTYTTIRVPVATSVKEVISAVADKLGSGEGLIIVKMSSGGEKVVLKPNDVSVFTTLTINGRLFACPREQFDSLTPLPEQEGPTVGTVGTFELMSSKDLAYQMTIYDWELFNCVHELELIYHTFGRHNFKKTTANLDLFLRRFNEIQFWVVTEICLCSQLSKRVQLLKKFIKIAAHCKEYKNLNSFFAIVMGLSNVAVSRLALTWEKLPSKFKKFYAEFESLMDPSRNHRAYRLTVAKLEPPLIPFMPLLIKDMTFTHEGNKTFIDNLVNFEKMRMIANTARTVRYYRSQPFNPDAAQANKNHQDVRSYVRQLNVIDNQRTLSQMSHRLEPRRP

[4] = molecular target: Rap guanine nucleotide exchange factor 4 (Homo sapiens) (UniProt Q8WZA2); assay: Confirmatory qHTS for antagonist of cAMP-regulated guanine nucleotide exchange factor 4 (EPAC2) (AID 1645885); further: nearly all actives have a fitted effect of over 25% in size; further: potency means the concentration at half of the fitted maximal effect; on activity change, negative = inhibition: on the % scale 0 is the no-effect control and ±100 the full control effect
[5] = molecular target: Rap guanine nucleotide exchange factor 3 (Homo sapiens) (UniProt O95398); assay: Counterscreen qHTS for antagonist of cAMP-regulated guanine nucleotide exchange factor 3 (EPAC1) (AID 1645888); further: % of control where 0% means no effect
How it was run: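 Measured: fluorescence of BODIPY-GDP bound to Rap1B, which falls as exchange proceeds. Conditions include 50 uM competing GDP, 5 and 30 min reads, and a later cAMP challenge for antagonist detection.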

O=C1OC(c2ccccc2)/C(=C(/O)c2ccccc2)C1=O (stereo not given)
inactive: Potency [1] | Potency [2] | activation [3] 9.85% [at 17.1 µM, percent relative to cAMP agonist control] | Potency [4] | activity change, negative = inhibition [5] -5.63% [at 30.8 µM]

O=C(OCc1ccc([N+](=O)[O-])cc1)c1cc(=O)c2ccccc2o1
inactive: Potency [1] | Potency [2] | Potency [3] | Potency [4] | Potency [5]

Cc1ccc(N2C(=O)c3ccccc3C2C(=O)c2ccc(O)cc2O)cc1 (stereo not given)
inactive: Potency [1] | Potency [2] | Potency [3] | Potency [4] | Potency [5]

COc1cc(NS(=O)(=O)c2ccc(NC(=O)/C(=C/c3ccccc3Cl)NC(=O)c3ccccc3)cc2)nc(OC)n1
inactive: Potency [2] | Potency [3] | Potency [4] | Potency [5]
active: Potency [1] 84.9 µM

Clc1ccc2nc(C3CCCCC3)c(CC3CCCCC3)n2c1
inactive: Potency [1] | Potency [2] | activation [3] -3.07% [at 17.1 µM, percent relative to cAMP agonist control] | Potency [4] | activity change, negative = inhibition [5] -0.327% [at 30.8 µM]

CCCCOc1ccccc1Cn1c(=O)oc2ccc(C)cc21
inactive: Potency [1] | Potency [2] | Potency [3] | Potency [4] | Potency [5]

CC(=O)/C(=C/N(C)C)Sc1ccc(C)cc1
inactive: Potency [1] | Potency [2] | Potency [3] | Potency [4] | Potency [5]

CN(c1ncnc2onc(-c3cccc(Cl)c3)c12)C1CCCCC1
inactive: Potency [1] | Potency [2] | Potency [3] | outcome [4] inactive [at 12.7 µM] | Potency [5]

CC(C)c1nc(SCC(=O)N2CCCc3ccccc32)c2c(=O)n(C)c(=O)n(C)c2n1
inactive: Potency [1] | Potency [2] | Potency [3] | Potency [4] | Potency [5]

CN(Cc1ccccc1)c1ncnc2onc(-c3ccc(F)cc3)c12
inactive: Potency [1] | Potency [2] | Potency [3] | Potency [4] | Potency [5]

Clc1ccc(CSc2nncn3c2cc2occc23)cc1
inactive: Potency [2] | Potency [3] | Potency [4] | Potency [5]
active: Potency [1] 75.7 µM

Cc1[nH]n(-c2ccccc2)c(=O)c1C(c1cccc([N+](=O)[O-])c1O)c1c(C)[nH]n(-c2ccccc2)c1=O
active: Potency [1] 44.7 µM
inactive: Potency [2] | activation [3] 0.393% [at 17.1 µM, percent relative to cAMP agonist control] | Potency [4] | activity change, negative = inhibition [5] 23.8% [at 30.8 µM]

O=C1NN(c2ccccc2)C(=O)/C1=C\c1coc2ccc(O)cc2c1=O
inactive: Potency [2] | Potency [3] | Potency [4] | Potency [5]
active: Potency [1] 21.3 µM

CCOC(=O)c1c(C)[nH]c(CCC(=O)NCc2cccc(OC)c2)c1C
inactive: Potency [1] | Potency [2] | Potency [3] | Potency [4] | Potency [5]

CC1(C)OCC(C2CC(c3ccccc3)NS(=O)(=O)O2)O1 (stereo not given)
inactive: Potency [1] | Potency [2] | Potency [3] | Potency [4] | Potency [5]

O=C(N/N=C\c1cc([N+](=O)[O-])ccc1N1CCCC1)c1ccccn1
inactive: Potency [1] | Potency [2] | activation [3] 3.56% [at 17.1 µM, percent relative to cAMP agonist control] | Potency [4] | activity change, negative = inhibition [5] -14.6% [at 30.8 µM]

N#C/C(=C/c1ccc(N2CCOCC2)o1)C(=O)Nc1ccccc1
inactive: Potency [1] | Potency [5]
active: Potency [2] 112 µM | Potency [3] 100 µM | Potency [4] 75.7 µM

COc1ccc(C(=O)c2ccc(OC)c(OC)c2OC)cc1
active: Potency [4] 7.57 µM
inactive: Potency [1] | Potency [2] | Potency [3] | Potency [5]

COc1cc(Cl)c(C)cc1NC(=O)CSc1cc(Cl)ccc1Cl
inactive: Potency [2] | Potency [3] | Potency [4] | Potency [5]
active: Potency [1] 67.5 µM

COc1cc(S(=O)(=O)Nc2ccccc2C)ccc1Cl
inactive: Potency [1] | Potency [2] | Potency [3] | Potency [4] | Potency [5]

COc1ccc2c(c1)cc(C(=O)N/N=C/c1c(O)c(C(=O)O)cc3ccccc13)n2C
inactive: Potency [2] | Potency [3] | Potency [5]
active: Potency [1] 67.5 µM | Potency [4] 75.7 µM

CCc1cc2c(-c3ccccc3)cc(=O)oc2cc1OCC(=O)NCC1CCC(C(=O)O)CC1 (stereo not given)
inactive: Potency [1] | Potency [2] | Potency [3] | Potency [4] | Potency [5]

CCOC(=O)Cc1nn(Cc2ccccc2)c(=O)c2ccccc12
inactive: Potency [1] | Potency [2] | Potency [3] | Potency [4] | Potency [5]

Nc1ccc2c3c(cccc13)-c1ccccc1-2
inactive: Potency [1] | Potency [4] | Potency [5]
active: Potency [2] 100 µM | Potency [3] 100 µM

Cc1ccc(C(=O)NCCCNC(=O)c2ccco2)cn1
inactive: Potency [1] | Potency [2] | Potency [3] | Potency [4] | Potency [5]

CSCCC(NC(=O)c1ccc(Cl)cc1)C(=O)OCC(=O)N1CCCC1=O (stereo not given)
inactive: Potency [1] | Potency [2] | activation [3] 10.4% [at 17.1 µM, percent relative to cAMP agonist control] | Potency [4] | activity change, negative = inhibition [5] 5.02% [at 30.8 µM]
